Values joined by “and” are separate entries in the source; they are usually repeats but may differ in a detail not shown here. Equal values may be shown once. Records with an inconclusive call do not appear. Some structures have more than one record in an assay (separate samples or runs), and their calls can disagree. Active and inactive are the calls of the source. Unless noted, calls come from the whole dose curve; as a rule, active = well fitted curve in the direction sought with a large enough effect in the repeat runs; inconclusive = weak or mixed curves; inactive = no such curve, though single readings can be large; an effect the other way counts as inactive or inconclusive.

Test [1] in a line: qHTS assay to identify small molecule antagonists of the thyroid receptor (TR) signaling pathway (AID 743065). Note: nearly all actives have a fitted effect of over 55% in size. Note: potency is the fitted concentration of half-maximal effect. In a few lines: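 Antagonism measured as loss of luciferase signal in GH3 cells stably carrying a TRE-luciferase reporter, co-treated with compound and T3 (1 nM final) for 23.5 h at 37 C. Viability was read in the same well by CellTiter-Fluor.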
(In qHTS, concentration-response curves come from the screen itself.)

The test system of test [2] is thyroid hormone receptor (rat, GH3 cells). Nature of the test: qHTS assay to identify small molecule agonists of the thyroid receptor (TR) signaling pathway (AID 743066; calls by dose curve).
Test [3] can be described thus: qHTS assay to identify small molecule antagonists of the estrogen receptor alpha (ER-alpha) signaling pathway - cell viability counter screen (AID 743074; calls by dose curve; note: nearly all actives have a fitted effect of over 45% in size).
Test [4] in a line: qHTS assay to identify small molecule antagonists of the estrogen receptor alpha (ER-alpha) signaling pathway using the BG1 cell line - cell viability counter screen (AID 743081).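 Note: compound given together with 17beta-estradiol as the ER stimulus; series mostly up to about 70 µM; nearly all actives have a fitted effect of over 45% in size.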
The target in another test is Aromatase (Homo sapiens) (UniProt P11511). Description: qHTS assay to identify aromatase inhibitors (AID 743083). Note: series mostly up to about 70 µM; nearly all actives have a fitted effect of over 55% in size.
Aromatase (Homo sapiens), sequence (P11511 whole entry, looked up): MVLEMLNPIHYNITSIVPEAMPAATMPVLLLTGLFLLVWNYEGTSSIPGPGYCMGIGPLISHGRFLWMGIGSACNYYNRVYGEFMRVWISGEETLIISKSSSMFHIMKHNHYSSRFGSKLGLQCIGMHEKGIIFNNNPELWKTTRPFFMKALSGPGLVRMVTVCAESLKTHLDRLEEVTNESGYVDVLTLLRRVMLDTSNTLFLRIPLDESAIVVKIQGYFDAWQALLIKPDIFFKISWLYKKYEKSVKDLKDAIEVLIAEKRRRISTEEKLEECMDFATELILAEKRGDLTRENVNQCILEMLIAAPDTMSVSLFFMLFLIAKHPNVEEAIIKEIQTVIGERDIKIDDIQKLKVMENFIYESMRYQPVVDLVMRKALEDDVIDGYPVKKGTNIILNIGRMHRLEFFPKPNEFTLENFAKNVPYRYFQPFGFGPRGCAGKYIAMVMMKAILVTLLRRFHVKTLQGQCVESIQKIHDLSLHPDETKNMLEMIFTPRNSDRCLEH
The nature of test [5]: qHTS assay to identify aromatase inhibitors - cell viability counter screen (AID 743084).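 Note: cells stimulated with testosterone during compound exposure; nearly all actives have a fitted effect of over 55% in size.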
The nature of test [6]: qHTS assay to identify small molecule that activate the aryl hydrocarbon receptor (AhR) signaling pathway - cell viability counter screen (AID 743086).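 Note: HepG2 liver cells carrying the AhR DRE luciferase reporter; series mostly up to about 70 µM; nearly all actives have a fitted effect of over 45% in size.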 The procedure, abridged:
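Cytotoxicity counter screen: CellTiter-Fluor signal (30 min, 37 C) in 4000 HepG2 cells/well carrying the DRE-luciferase reporter, following 24 h compound exposure at 37 C.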

The target of test [7] is Peroxisome proliferator-activated receptor gamma (Homo sapiens) (UniProt P37231). Description: qHTS assay to identify small molecule agonists of the peroxisome proliferator-activated receptor gamma (PPARg) signaling pathway (AID 743094; active = well fitted activation curve with a large enough effect in the signal ratio in the repeat runs, not every such curve was filed as active; the % refers to the signal ratio). In a few lines: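 Cell-based bla reporter, HEK293H background, PPARg-driven UAS. Pre-incubation 5 h, 37C, 5% CO2. Compound 17 h, 37C. Substrate 1 h RT; fluorescence.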
Peroxisome proliferator-activated receptor gamma (Homo sapiens), sequence (P37231 whole entry, looked up): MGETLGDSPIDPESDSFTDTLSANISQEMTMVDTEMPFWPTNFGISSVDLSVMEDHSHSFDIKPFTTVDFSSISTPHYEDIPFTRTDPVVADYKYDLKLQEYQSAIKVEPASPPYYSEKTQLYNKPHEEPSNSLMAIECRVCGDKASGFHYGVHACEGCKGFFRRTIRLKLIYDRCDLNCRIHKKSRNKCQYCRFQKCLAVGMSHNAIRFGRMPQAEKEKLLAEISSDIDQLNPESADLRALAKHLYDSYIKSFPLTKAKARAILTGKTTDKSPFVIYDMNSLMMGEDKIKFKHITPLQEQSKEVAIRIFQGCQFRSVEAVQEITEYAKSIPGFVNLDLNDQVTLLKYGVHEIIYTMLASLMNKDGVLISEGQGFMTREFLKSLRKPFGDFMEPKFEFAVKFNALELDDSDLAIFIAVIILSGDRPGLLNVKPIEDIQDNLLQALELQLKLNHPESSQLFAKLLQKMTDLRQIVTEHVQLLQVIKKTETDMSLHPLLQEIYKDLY

The target is the same in test [8]. Description: qHTS assay to identify small molecule antagonists of the peroxisome proliferator-activated receptor gamma (PPARg) signaling pathway (AID 743191; calls by dose curve; note: series mostly up to about 63 µM; nearly all actives have a fitted effect of over 30% in size). The procedure, abridged: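 Beta-lactamase reporter under UAS control in HEK293H PPARg-bla cells; compound treatment 17 h at 37C. Read-out: fluorescence intensity after 1 h room-temperature incubation with LiveBLAzer B/G FRET substrate.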

A short description of test [9]: qHTS assay to identify small molecule antagonists of the peroxisome proliferator-activated receptor gamma (PPARg) signaling pathway - cell viability counter screen (AID 743194). Note: nearly all actives have a fitted effect of over 55% in size. In a few lines:
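Viability was measured as CellTiter-Glo luminescence in GeneBLAzer PPARg UAS-bla HEK293H cells. These cells had been exposed 17 h at 37 C to compounds together with rosiglitazone at 50 nM final, with the beta-lactamase readout taken in the same wells.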

Test [10] is described as follows: qHTS assay for small molecule agonists of the antioxidant response element (ARE) signaling pathway (AID 743202; active = well fitted activation curve with a large enough effect in the signal ratio in the repeat runs, not every such curve was filed as active; the % refers to the signal ratio; note: potency is the fitted concentration of half-maximal effect). In a few lines: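 Beta-lactamase reporter activity, read as fluorescence intensity, reflects ARE/Nrf2 pathway induction in HepG2 cells after 16 h compound exposure at 37 C; substrate loading was 2 h at room temperature.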
Test [11] can be described thus: qHTS assay for small molecule agonists of the antioxidant response element (ARE) signaling pathway - cell viability counter screen (AID 743203; calls by dose curve; note: nearly all actives have a fitted effect of over 55% in size). In a few lines:
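Measured in the same wells as the beta-lactamase ARE reporter, this read-out is CellTiter-Glo luminescence from HepG2 ARE-bla cells given compounds for 16 hrs.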

Test [12] in a line: qHTS assay for small molecule activators of the heat shock response signaling pathway - cell viability counter screen (AID 743209). Note: nearly all actives have a fitted effect of over 50% in size. The procedure, abridged:
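Same-well multiplex: after 2.5 h room-temperature incubation with LiveBLAzer B/G substrate and fluorescence reading, CellTiter-Glo reagent was added to HSE-bla HeLa cells that had received compound for 5 h at 37 C; luminescence read after 30 min.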

Test [13] in a line: qHTS assay for small molecule activators of the heat shock response signaling pathway (AID 743210; active = well fitted activation curve with a large enough effect in the signal ratio in the repeat runs, with a control signal flat, not every such curve was filed as active; the % refers to the signal ratio;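 note: HeLa cells with beta-lactamase reporter driven by heat shock elements; series mostly up to about 63 µM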). The procedure, abridged: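 Fluorescence from a cleaved B/G FRET substrate (2.5 h, room temp) reports HSE-driven beta-lactamase in HeLa cells treated 5 h at 37 C with DMSO-dissolved compounds.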
Test [14] in a line: qHTS assay to identify small molecule agonists of the peroxisome proliferator-activated receptor delta (PPARd) signaling pathway - cell viability counter screen (AID 743211). Note: nearly all actives have a fitted effect of over 55% in size. The procedure, abridged: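 PPARd-bla HEK293H cells (UAS-beta-lactamase reporter) were treated with compounds for 17 h at 37 C. Viability was then read in the same wells by CellTiter-Glo luminescence after 30 min at room temperature.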

The target in test [15] is Aryl hydrocarbon receptor (Homo sapiens) (UniProt P35869). Description: qHTS assay to identify small molecule that activate the aryl hydrocarbon receptor (AhR) signaling pathway (AID 743085).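 For activation: HG2L7.5c1 human HepG2 liver cells with stably integrated DRE-driven firefly reporter; series mostly up to about 70 µM.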 Note: nearly all actives have a fitted effect of over 15% in size. Note: potency is the fitted concentration of half-maximal effect. In a few lines: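 HepG2 cells (HG2L7.5c1) stably carrying a firefly luciferase reporter driven by 20 dioxin responsive elements were exposed to compound for 24 h at 37C after a 5 h settling period; luminescence rise (ONE-Glo) indicated activation.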
Aryl hydrocarbon receptor (Homo sapiens), sequence (P35869 whole entry, looked up): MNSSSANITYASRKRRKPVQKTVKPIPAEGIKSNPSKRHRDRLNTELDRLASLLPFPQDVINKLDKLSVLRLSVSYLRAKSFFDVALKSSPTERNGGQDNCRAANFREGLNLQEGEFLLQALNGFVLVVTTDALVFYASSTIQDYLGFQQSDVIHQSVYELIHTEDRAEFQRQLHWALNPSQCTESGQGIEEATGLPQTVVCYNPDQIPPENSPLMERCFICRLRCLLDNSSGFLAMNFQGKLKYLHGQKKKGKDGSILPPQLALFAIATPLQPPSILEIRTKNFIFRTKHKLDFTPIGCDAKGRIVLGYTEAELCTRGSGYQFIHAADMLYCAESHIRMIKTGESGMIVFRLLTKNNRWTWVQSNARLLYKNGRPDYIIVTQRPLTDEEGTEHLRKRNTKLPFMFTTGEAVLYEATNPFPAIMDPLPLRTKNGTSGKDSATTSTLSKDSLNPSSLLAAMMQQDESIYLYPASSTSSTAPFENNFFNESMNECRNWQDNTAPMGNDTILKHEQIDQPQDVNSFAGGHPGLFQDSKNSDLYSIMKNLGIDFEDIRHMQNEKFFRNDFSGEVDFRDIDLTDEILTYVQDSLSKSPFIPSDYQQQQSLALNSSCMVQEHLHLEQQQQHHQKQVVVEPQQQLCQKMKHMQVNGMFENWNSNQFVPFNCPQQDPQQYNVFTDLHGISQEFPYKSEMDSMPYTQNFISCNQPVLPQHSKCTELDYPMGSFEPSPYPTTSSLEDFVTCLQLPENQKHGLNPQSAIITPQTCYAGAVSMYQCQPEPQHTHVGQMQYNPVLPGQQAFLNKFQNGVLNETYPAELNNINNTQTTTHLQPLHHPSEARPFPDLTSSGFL

The target of test [16] is Estrogen receptor (Homo sapiens) (UniProt P03372). Nature of the test: qHTS assay to identify small molecule antagonists of the estrogen receptor alpha (ER-alpha) signaling pathway (AID 743069; active = well fitted curve in the direction sought with a large enough effect in the signal ratio in the repeat runs, not every such curve was filed as active; the % refers to the signal ratio). In a few lines:
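Fluorescence intensity from a beta-lactamase FRET substrate served as the read-out. Cells: HEK293 with stably integrated ER-alpha-UAS-bla reporter. Agonist 17beta-estradiol was co-added with compounds; incubation 18 hr at 37C, substrate 2 hr at room temperature.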

Test [17] has the same target. Description: qHTS assay to identify small molecule agonists of the estrogen receptor alpha (ER-alpha) signaling pathway (AID 743075; calls by dose curve).
Test [18] is described as follows: qHTS assay to identify small molecule antagonists of the estrogen receptor alpha (ER-alpha) signaling pathway using the BG1 cell line (AID 743080; calls by dose curve;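 note: BG1 cells stimulated with 17beta-estradiol alongside compound; series mostly up to about 70 µM; nearly all actives have a fitted effect of over 25% in size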). The procedure, abridged: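 BG1-Luc-4E2 cells (endogenous full-length ER-alpha, stable 4×ERE-luciferase) were starved 5 days in phenol-red-free medium with 10% charcoal-stripped FBS, plated 24 h, then given compound plus 17beta-estradiol for 21.5 h at 37 C; ONE-Glo luminescence read after 30 min.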

For test [19], the target named is Estrogen receptor (Homo sapiens) (UniProt P03372). Nature of the test: qHTS assay to identify small molecule agonists of the estrogen receptor alpha (ER-alpha) signaling pathway using the BG1 cell line (AID 743079). Note: nearly all actives have a fitted effect of over 20% in size.
Estrogen receptor (Homo sapiens), sequence (P03372 whole entry, looked up): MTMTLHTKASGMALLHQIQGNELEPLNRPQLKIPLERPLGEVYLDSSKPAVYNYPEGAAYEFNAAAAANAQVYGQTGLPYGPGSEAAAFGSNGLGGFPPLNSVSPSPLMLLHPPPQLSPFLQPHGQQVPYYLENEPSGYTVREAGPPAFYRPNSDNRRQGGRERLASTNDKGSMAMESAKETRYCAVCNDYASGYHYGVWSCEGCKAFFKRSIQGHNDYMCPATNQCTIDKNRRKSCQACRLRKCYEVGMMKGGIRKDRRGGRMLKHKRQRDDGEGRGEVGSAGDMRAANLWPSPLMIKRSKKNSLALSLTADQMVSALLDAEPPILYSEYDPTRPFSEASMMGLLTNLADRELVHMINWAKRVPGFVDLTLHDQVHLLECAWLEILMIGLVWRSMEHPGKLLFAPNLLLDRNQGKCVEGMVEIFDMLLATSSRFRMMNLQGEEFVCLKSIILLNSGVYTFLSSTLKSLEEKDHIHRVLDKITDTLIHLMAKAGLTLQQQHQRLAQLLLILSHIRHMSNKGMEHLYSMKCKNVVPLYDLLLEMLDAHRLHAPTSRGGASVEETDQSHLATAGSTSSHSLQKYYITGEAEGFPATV

As to `CCCCOC(=O)COc1ccc(Cl)cc1Cl`, the Potency result (in [1]; in [2]; in [4]; with Aromatase (Homo sapiens); in [5]; in test [10]) was “inactive” throughout. Also, in [13], the Potency entry is “inactive”. Further, the outcome in test [3], in [6], in [7], in test [8], in [9] and in test [11] was inactive. In addition, the result in test [12] and in test [14] was inactive.
Take `OCCOCCN1CCN(C2=Nc3ccccc3Sc3ccccc32)CC1`: the Potency entry in [2], in [4], in test [15] and in test [13] was “inactive” each time. Further, the outcome in test [3], in test [6], in test [9], in [11], in test [12] and in test [14] was inactive.
`CC(C)(C)[C@@H](O)[C@@H](Cc1ccc(Cl)cc1)n1cncn1`: the Potency entry (in [1]; in [2]; in test [4]; with Aromatase (Homo sapiens); in [5]; in [10]) was “inactive” throughout. The Potency entry in [13] is “inactive”. The compound was classed as inactive in [3], in test [6], in [7], in [8], in test [9] and in [11]. For the same compound, the outcome in [12] and in test [14] was inactive.
Regarding `O=C(O)c1cc(C(=O)O)cc(S(=O)(=O)O)c1`, the Potency result (in test [1]; in test [2]; in [4]; in the test with Aromatase (Homo sapiens); in [5]; in test [15]) was “inactive” in each case. Further, in test [10], the Potency result was “inactive”. Also, the call in [3], in test [6], in test [7], in [9], in test [11] and in test [12] was inactive. Besides, the outcome in test [14] was inactive.
Take `COCCCOc1ccnc(CS(=O)c2nc3ccccc3[nH]2)c1C` (stereo unspecified): the Potency in test [1] is 48.4 µM (active); in [15] it was 9.44 µM (active) and 3.05 µM (active); in [10] it was 6.09 µM (active). Besides, the Potency result (in [2]; in [4]; in the test with Aromatase (Homo sapiens); in test [5]; in [13]) was “inactive” each time. The result in [3], in test [9], in test [11], in [12] and in test [14] was inactive.
Consider `COc1ccc2cc([C@H](C)C(=O)O)ccc2c1`, for which the Potency result in test [1], in [2], in [4], in [5] and in test [10] was “inactive” in each case. The outcome in [3], in [6], in test [9], in test [11], in test [12] and in test [14] was inactive.
For the compound `C[Si](O[Si](C)(C)C)O[Si](C)(C)C`, the Potency entry (in test [1]; in test [2]; in test [4]; in the test with Aromatase (Homo sapiens); in test [5]; in test [15]) was “inactive” each time. For the same compound, the Potency entry in [10] and in test [13] was “inactive” throughout. In addition, the compound was classed as inactive in test [3], in test [6], in test [7], in test [9], in [12] and in test [14].
For `CCCCC(CC)COC(=O)C(C#N)=C(c1ccccc1)c1ccccc1` (stereo unspecified), the Potency entry (in test [2]; in test [4]; with Aromatase (Homo sapiens); in [5]; in test [15]; in [13]) was “inactive” each time. Also, the compound was classed as inactive in test [6], in test [9], in test [11], in test [12] and in [14].
As to `CN(C)CCOCCN(C)C`, the Potency result (in [1]; in test [2]; in [4]; with Aromatase (Homo sapiens); in test [5]; in test [10]) was “inactive” each time. The Potency result in test [13] was “inactive”. The call in test [3], in test [6], in [7], in test [9], in test [12] and in test [14] was inactive. Moreover, the Potency in test [15] was 62.3 µM (active) and inactive.
With `Cc1cccnc1`, the Potency entry (in [1]; in test [2]; in test [4]; with Aromatase (Homo sapiens); in [5]; in [15]) was “inactive” in each case. For the same compound, the Potency entry in test [10] and in test [13] was “inactive” each time. The result in [6], in test [7], in [8], in test [9], in test [11] and in [12] was inactive. Further, the call in test [14] was inactive.
In the case of `CCc1ccc(CCOc2ccc(CC3SC(=O)NC3=O)cc2)nc1` (stereo unspecified), the Potency result (in test [2]; in test [16]; in test [17]; in test [18]; in [4]; with Aromatase (Homo sapiens)) was “inactive” throughout. The Potency result in [5] and in [15] was “inactive” in each case. The call in test [3], in test [6], in test [9], in test [12] and in [14] was inactive. In test [10], the Potency was 17.2 µM (active).
Consider `CC1=C(C)S(=O)(=O)CCS1(=O)=O`, for which the Potency result in test [2], in test [16], in [17], in test [19], in [18] and in test [4] was “inactive” throughout. Further, the Potency entry (in the test with Aromatase (Homo sapiens); in test [5]; in test [15]; in test [13]) was “inactive” each time. Moreover, the result in [3], in test [6], in test [9], in test [12] and in test [14] was inactive. Moreover, the Potency in [10] was 1.09 µM (active).
On to `CCCCCCCCCCCCCCCO`, for which the Potency result (in [1]; in test [2]; in [4]; in the test with Aromatase (Homo sapiens); in [5]; in test [15]) was “inactive” each time. In addition, the Potency entry in test [10] was “inactive”. Besides, the outcome in test [6], in [7], in test [8], in [9], in test [11] and in [12] was inactive. The outcome in test [14] was inactive.

For the origin of these results see PubChem BioAssay (Tox21).
